Inconclusive results are not listed. Calls of active or inactive are those of the source. Unless noted, calls come from the whole dose curve.
Key:
[1] = target: Parathyroid hormone/parathyroid hormone-related peptide receptor (Homo sapiens) (UniProt Q03431); test: qHTS for PTHR1 Agonists: Optimization Screen against the NCGC LOPAC library (AID 1347079; active = well fitted activation curve with a large enough effect;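 note: GloSensor cAMP luminescence in HEK-293 GP2 cells expressing human PTHR1 with IBMX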)
How it was run: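 Signal increase flags agonism. GP2 cells, derived from HEK-293, express human PTHR1 and a GloSensor cAMP construct.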

[2] = qHTS for Inhibitors of the Functional Ribonucleoprotein Complex (vRNP) of Lassa (LASV) Arenavirus: LASV Primary Screen - GLuc reporter signal (AID 1347082; calls by dose curve; tested in HEK293 reporter line; note: series mostly up to about 57 µM; nearly all actives have a fitted effect of over 60% in size)
[3] = qHTS for Inhibitors of the Functional Ribonucleoprotein Complex (vRNP) of Lassa (LASV) Arenavirus: Viability assay - alamar blue signal for LASV Primary Screen (AID 1347083; calls by dose curve; tested in HEK293 reporter line; note: series mostly up to about 57 µM; nearly all actives have a fitted effect of over 80% in size)
[4] = qHTS for Inhibitors of the Functional Ribonucleoprotein Complex (vRNP) of Lymphocytic Choriomeningitis Arenaviruses (LCMV): Viability assay - alamar blue signal for LCMV Primary Screen (AID 1347085; calls by dose curve; tested in HEK293 reporter line; note: series mostly up to about 57 µM; nearly all actives have a fitted effect of over 80% in size)
[5] = target: Nucleoprotein (Lymphocytic choriomeningitis virus (strain Armstrong)) (UniProt P09992); test: qHTS for Inhibitors of the Functional Ribonucleoprotein Complex (vRNP) of Lymphocytic Choriomeningitis Arenaviruses (LCMV): LCMV Primary Screen - GLuc reporter signal (AID 1347086); note: series mostly up to about 57 µM; nearly all actives have a fitted effect of over 70% in size

Measured: Potency

Sequence of Nucleoprotein (Lymphocytic choriomeningitis virus (strain Armstrong)) (P09992 whole entry, looked up): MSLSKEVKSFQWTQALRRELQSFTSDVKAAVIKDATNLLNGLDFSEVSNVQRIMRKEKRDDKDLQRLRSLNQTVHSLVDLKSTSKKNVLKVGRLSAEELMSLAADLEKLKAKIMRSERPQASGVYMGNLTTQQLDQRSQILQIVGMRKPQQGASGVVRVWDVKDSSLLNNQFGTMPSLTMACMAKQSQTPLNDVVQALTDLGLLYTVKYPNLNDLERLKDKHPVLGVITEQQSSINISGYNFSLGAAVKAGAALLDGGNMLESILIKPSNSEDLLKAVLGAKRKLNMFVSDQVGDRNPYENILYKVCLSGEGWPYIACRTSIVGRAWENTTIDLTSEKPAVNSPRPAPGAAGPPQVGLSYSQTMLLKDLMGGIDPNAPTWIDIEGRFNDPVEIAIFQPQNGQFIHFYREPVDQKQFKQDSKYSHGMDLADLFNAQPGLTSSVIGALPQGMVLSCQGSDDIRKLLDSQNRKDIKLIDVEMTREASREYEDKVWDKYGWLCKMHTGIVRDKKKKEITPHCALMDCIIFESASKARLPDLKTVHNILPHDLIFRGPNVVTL
Sequence of Parathyroid hormone/parathyroid hormone-related peptide receptor (Homo sapiens) (Q03431 whole entry, looked up): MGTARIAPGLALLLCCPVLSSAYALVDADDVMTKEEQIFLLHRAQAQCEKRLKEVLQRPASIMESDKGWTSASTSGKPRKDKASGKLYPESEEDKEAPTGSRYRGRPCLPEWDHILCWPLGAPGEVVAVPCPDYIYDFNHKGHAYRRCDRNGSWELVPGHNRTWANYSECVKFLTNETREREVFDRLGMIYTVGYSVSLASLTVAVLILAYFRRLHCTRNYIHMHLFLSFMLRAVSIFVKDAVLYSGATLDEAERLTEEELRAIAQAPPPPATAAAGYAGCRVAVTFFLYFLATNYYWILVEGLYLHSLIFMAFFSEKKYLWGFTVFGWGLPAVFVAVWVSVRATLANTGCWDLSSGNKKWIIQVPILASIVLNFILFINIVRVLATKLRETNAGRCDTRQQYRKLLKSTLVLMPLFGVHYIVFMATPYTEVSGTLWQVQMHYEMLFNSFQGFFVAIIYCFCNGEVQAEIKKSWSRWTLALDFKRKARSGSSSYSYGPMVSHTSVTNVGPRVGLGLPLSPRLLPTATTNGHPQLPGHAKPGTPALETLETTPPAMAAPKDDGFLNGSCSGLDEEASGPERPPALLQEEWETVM

CP(=O)(O)C1=CCNCC1
inactive: [1] | [2] | [3] | [4] | [5]

CC(C)[C@@]1(NC(=O)[C@@H]2C[C@@H]3c4cccc5[nH]cc(c45)C[C@H]3N(C)C2)O[C@@]2(O)[C@@H]3CCCN3C(=O)[C@H](Cc3ccccc3)N2C1=O
inactive: [1] | [2] | [3] | [4] | [5]

CCCn1c(=O)c2[nH]c(C3CCCC3)nc2n(CCCOC(=O)c2ccc(S(=O)(=O)F)cc2)c1=O
inactive: [1] | [2] | [3] | [4] | [5]

NC(N)=NOCC[C@H](N)C(=O)O
inactive: [1] | [2] | [3] | [4] | [5]

CCCC[N+]1(C)C2CC(OC(=O)[C@H](CO)c3ccccc3)CC1C1OC12 (stereo not given in full)
inactive: [1] | [2] | [3] | [4] | [5]

CC(N)Cc1c[nH]c2ccc(OCc3cccs3)cc12 (stereo not given)
inactive: [1] | [2] | [3] | [4] | [5]

C[N+]1(C)CCc2cc3c(cc2[C@H]1[C@@H]1OC(=O)c2c1ccc1c2OCO1)OCO3
inactive: [1] | [2] | [3] | [4] | [5]

NC(N)=Nc1ccc2[nH]c3c(c2c1)C[C@@]1(O)[C@H]2Cc4ccc(O)c5c4[C@@]1(CCN2CC1CC1)[C@H]3O5
inactive: [1] | [2] | [3] | [4] | [5]

COc1ccc2c(c1O)-c1cccc3c1[C@@H](C2)N(C)CC3
inactive: [1] | [2] | [3] | [4] | [5]

N[C@@H](Cn1oc(=O)[nH]c1=O)C(=O)O
inactive: [1] | [2] | [3] | [4] | [5]

O=C1CC[C@@]2(O)C3Cc4ccc(O)c5c4C2(CCN3CC2CC2)[C@H]1O5 (stereo not given in full)
inactive: [1] | [2] | [3] | [4] | [5]

OC1CCCCC1N1CCC(c2ccccc2)CC1 (stereo not given)
inactive: [1] | [2] | [3] | [4] | [5]

CCCN1CC[C@@H]2c3cc(O)ccc3CC[C@@H]21
inactive: [1] | [2] | [3] | [4] | [5]

O=C(O)c1cc[c]([Hg][Cl])cc1
inactive: [1] | [2] | [3] | [4] | [5]

N=C(N)c1ccc(CS(=O)(=O)F)cc1
inactive: [1] | [2] | [3] | [4] | [5]

CN(N=O)c1cc(O)ccc1O
inactive: [1] | [2] | [3] | [4] | [5]

C[C@H](Cc1ccc2c(c1)OC(C(=O)O)(C(=O)O)O2)NC[C@H](O)c1cccc(Cl)c1
inactive: [1] | [2] | [3] | [4] | [5]

CCCCCCCCCCCCCC(=O)O[C@@H]1[C@@H](C)[C@@]2(O)[C@@H](C=C(CO)C[C@@]3(O)C(=O)C(C)=C[C@@H]23)C2C(C)(C)[C@@]21OC(C)=O (stereo not given in full)
inactive: [1] | [2] | [3] | [4] | [5]

Clc1cc(I)cc(Cl)c1NC1=NCCN1
inactive: [1] | [2] | [3] | [4] | [5]

Oc1ccc2c3c1O[C@H]1c4[nH]c5ccccc5c4C[C@@]4(O)C(C2)N(CC2CC2)CCC314 (stereo not given in full)
inactive: [1] | [2] | [3] | [4] | [5]

CCCN1CCc2cccc3c2[C@H]1Cc1ccc(O)c(O)c1-3
inactive: [1] | [2] | [3] | [4] | [5]

CN1CC[C@@]2(C)c3cc(O)ccc3N(C)C12 (stereo not given in full)
inactive: [1] | [2] | [3] | [4] | [5]

CCOC(=O)c1ncn2c1[C@@H]1CCCN1C(=O)c1cc(OC)ccc1-2
inactive: [1] | [2] | [3] | [4] | [5]

CO[C@H]1CC=C2CCN3CCC4=C(CC(=O)OC4)[C@]23C1
inactive: [1] | [2] | [3] | [4] | [5]

CCCN(CCC)[C@H]1CCc2c(F)ccc(O)c2C1
inactive: [1] | [2] | [3] | [4] | [5]

CCCN1CCc2cc(O)cc3c2[C@H]1Cc1ccc(O)c(O)c1-3
inactive: [1] | [2] | [3] | [4] | [5]

COC(=O)N1CCN(C(=O)Cc2ccc(Cl)c(Cl)c2)C(CN2CCCC2)C1 (stereo not given)
inactive: [1] | [2] | [3] | [4] | [5]

CC(C)NP(=O)(NC(C)C)OP(=O)(NC(C)C)NC(C)C
inactive: [1] | [2] | [3] | [4] | [5]

C=CCN1CC[C@]23c4c5ccc(O)c4O[C@H]2/C(=N/NC(=O)c2ccccc2)CC[C@@]3(O)[C@H]1C5
inactive: [1] | [2] | [3] | [4] | [5]

— PubChem BioAssay (NCATS)
